Out of some 360,000 compounds screened, about 10,000 (2.8%) were called active. About 4% were inconclusive and are not listed. Many of the other results were omitted from the sample, so actives are more common in it than they were. Unmarked numbers belong to inactive results. Calls come from the whole dose curve; as a rule, active = well fitted inhibition curve with a large enough effect; inconclusive = small, poorly fitted or top-dose-only effect; inactive = flat fitted curve, though single readings scatter.
% is set by controls: 0 for no effect and ±100 for the full control effect; potency is the fitted concentration of half-maximal effect.

Chain of Serine/threonine-protein kinase PLK1 (Homo sapiens) (P53350 whole entry, looked up, the tested form may be a part): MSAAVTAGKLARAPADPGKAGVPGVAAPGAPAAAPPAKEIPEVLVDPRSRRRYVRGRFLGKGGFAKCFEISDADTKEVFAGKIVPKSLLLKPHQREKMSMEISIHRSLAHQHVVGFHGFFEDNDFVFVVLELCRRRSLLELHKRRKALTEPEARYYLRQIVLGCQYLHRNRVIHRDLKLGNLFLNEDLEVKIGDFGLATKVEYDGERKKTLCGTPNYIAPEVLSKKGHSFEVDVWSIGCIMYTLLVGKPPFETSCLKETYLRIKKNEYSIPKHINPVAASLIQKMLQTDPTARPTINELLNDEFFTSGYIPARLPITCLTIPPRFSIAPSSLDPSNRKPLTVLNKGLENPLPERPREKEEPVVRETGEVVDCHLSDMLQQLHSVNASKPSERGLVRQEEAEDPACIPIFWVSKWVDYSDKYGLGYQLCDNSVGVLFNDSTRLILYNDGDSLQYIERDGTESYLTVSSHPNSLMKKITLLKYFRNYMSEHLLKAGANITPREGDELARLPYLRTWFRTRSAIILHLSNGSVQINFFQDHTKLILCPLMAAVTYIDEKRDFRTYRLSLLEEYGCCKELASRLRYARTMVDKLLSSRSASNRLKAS

The experiment has as its target Serine/threonine-protein kinase PLK1 (Homo sapiens) (UniProt P53350). The experiment is described as follows: qHTS for Inhibitors of PLK1-PDB (polo-like kinase 1 - polo-box domain): Primary Screen. For max response, negative = inhibition: series mostly up to about 57 µM. Note: nearly all actives have a fitted effect of over 65% in size. Conditions: Plk1 PBD binding of FITC phosphopeptide, fluorescence polarization. On the technique in general: Quantitative high-throughput screening tests each substance at several concentrations.
In the case of `O=C(c1ccco1)N1CCN(C(=O)C2CC(c3ccc(Cl)c(Cl)c3)=NO2)CC1` (stereo not given), the max response, negative = inhibition is -17%.

Take `O=C(CCC1CCCN(C(=O)c2ccc(F)c(F)c2)C1)N1CCN(c2ccccn2)CC1` (stereo not given): the max response, negative = inhibition was -12.1%.

Regarding `Nc1ccc2[nH]c(=S)sc2c1`, the Potency was 2.99 µM (active).

`Cc1ccccc1Cn1c(C)c(C(=O)NCc2cccc(C(F)(F)F)c2)sc1=O`: the max response, negative = inhibition was -4.46%.

`CC(=O)Nc1ccc(CNc2nc(NCCN(C)C)nc3cc(-c4ccccc4)sc23)cc1`: the max response, negative = inhibition was 0.652%.

With `CC1(C(=O)NS(=O)(=O)c2ccccc2)CCN1C(=O)C/C=C/c1ccccc1` (stereo not given), the max response, negative = inhibition was -21.1%.

In the case of `CN1C(=O)C(CC(=O)Nc2ccccc2)S/C1=N/c1nccs1` (stereo not given), the Potency was 26.7 µM (active).

In the case of `CCOC(=O)c1cccc(NC(=O)CCc2nnc3ccc(N4CCOCC4)nn23)c1`, the max response, negative = inhibition is 2.15%.

With `COc1cccc(C(NC(C)=O)c2nc(-c3ccccc3OC)cs2)c1` (stereo not given), the max response, negative = inhibition is -10%.

Turning to `CC(Sc1nnnn1C1CCCCC1)C(=O)O` (stereo not given), the Potency was 4.23 µM (active).

On to `Cc1ccc(F)c(S(=O)(=O)NC(=O)C2(C)CCN2C(=O)CCc2cccs2)c1` (stereo not given), for which the max response, negative = inhibition was -3.35%.

With `Cc1[nH][nH]c(=O)c1C(c1ccc(-c2ccc(Cl)cc2)o1)c1c(C)[nH][nH]c1=O`, the Potency was 26.7 µM (active).

`COc1cccc(-n2c(=S)sc3c(=O)n(-c4ccccc4C)c(SCC(=O)O)nc32)c1`: the max response, negative = inhibition is -8.81%.

On to `O=c1[nH][nH]c2c1[C@H](c1ccc(Cl)cc1)O[C@H](CCc1ccccc1)C2`, for which the max response, negative = inhibition is -16.9%.

Consider `CCc1ccc(NC(=O)C(=O)NNC(=O)c2cccs2)cc1`, for which the max response, negative = inhibition was -20.4%.

As to `CC(=O)OC[C@@H]1CN(Cc2ccccc2)C[C@H](n2cnc3c(NCc4ccco4)ncnc32)O1`, the max response, negative = inhibition is 1.29%.

As for `CC(C)C1C(=O)N(Cc2cn(CCC3OCCO3)nn2)CCS(=O)(=O)N1Cc1ccc(-c2ccccc2C(F)(F)F)cc1` (stereo not given), the max response, negative = inhibition was 0.333%.

In the case of `CCCCN1C(=O)CCC(C(=O)O)C1c1ccc(OC)cc1` (stereo not given), the Potency was 26.7 µM (active).

On to `COc1cc(/C=N\Nc2nc(-c3cccs3)c(NC(C)=O)s2)ccc1O`, for which the Potency is 26.7 µM (active).

Consider `NS(=O)(=O)c1ccc(CNC(=O)c2cnccn2)cc1`, for which the Potency was 16.8 µM (active).

As for `CCCCC(O)C1=C[N+](=O)CC=C1` (stereo not given), the max response, negative = inhibition was -14.2%.

For the compound `CCOC(=O)N1CCN(C(=O)C[C@@H]2C[C@@]3(C(=O)OC)CC(C)(C)CC=C3N(Cc3ccco3)C2=O)CC1`, the max response, negative = inhibition was 2.41%.

On to `COc1cccc(CNc2nc3cc(-c4csc5ccccc45)sc3c(=O)n2C)c1`, for which the max response, negative = inhibition was -2.77%.

Regarding `COc1ccccc1Cc1c(-c2ccc(Cl)cc2)nc2ccc(Cl)cn12`, the max response, negative = inhibition was -19.7%.

With `CCc1nc2c(OCc3ccc(Cl)cc3Cl)cccn2c1N(C)C(=O)C(C)C`, the max response, negative = inhibition was 3.78%.

In the case of `CCCCN1C(=O)/C(=C(/C#N)C(N)=O)c2ccccc21`, the max response, negative = inhibition is -17.1%.

Consider `O=C(CCCN1CCc2[nH]c3ccc(F)cc3c2C1)c1ccc(F)cc1`, for which the max response, negative = inhibition was -6.15%.

For the compound `CS(=O)(=O)N1CCCCC1c1cc(C(=O)NCc2ccccc2)no1` (stereo not given), the max response, negative = inhibition was -4.51%.

For the compound `CC1(c2cccc(N)c2)OCCO1`, the max response, negative = inhibition was -12.9%.

For the compound `COC(=O)c1ccc(/C=N/N2C(C)CCCC2C)cc1` (stereo not given), the max response, negative = inhibition is -11.6%.

Take `O=C(Nc1ccccc1)c1ccccc1Br`: the max response, negative = inhibition was -3.61%.

For `CC(=O)Nc1cc(-c2ccc(N3CCN(C)CC3)cc2)cn2c(-c3cccc(C(=O)N(C)C)c3)cnc12`, the max response, negative = inhibition is -2.75%.

Regarding `CC(C)C[C@@H]1COc2cc(N3CCC[C@@H]3CO)ccc2S(=O)(=O)N1`, the max response, negative = inhibition is 2.66%.

For the compound `CN1OC[C@@H]2CN(S(=O)(=O)c3cccc4ccccc34)[C@H](c3ccc(N4CCCCC4)cc3)C[C@@H]21`, the max response, negative = inhibition was -17.2%.

For the compound `CC1(C)OC(=O)C2=C(CC(c3ccccc3)OC2CCc2ccccc2)O1` (stereo not given), the max response, negative = inhibition is -6.04%.

Turning to `O=C(COc1ccccc1)Nc1ccc(N2CCN(C(=O)c3cccs3)CC2)cc1`, the Potency is 26.7 µM (active).

On to `Cc1ccc(S(=O)(=O)N2CCN(C(=O)N3CCOCC3)CC2)c(C)c1`, for which the max response, negative = inhibition is 3.35%.

Turning to `Cn1c(CNC(=O)c2ccco2)nnc1SCC(=O)N1CCN(c2ccccc2)CC1`, the max response, negative = inhibition was -4.04%.

With `COc1ccc(NC2CCCN(C(=O)c3ccccc3-c3ncc[nH]3)C2)cc1` (stereo not given), the max response, negative = inhibition was -9.12%.

As for `CCn1c(=S)[nH]c2sc3c(c2c1=O)CCCCC3`, the Potency was 23.8 µM (active).

On to `Cc1ccc(S(=O)(=O)N2CC3C(=O)C[C@@H](c4ccccc4Cl)N(S(=O)(=O)c4ccc(C)cc4)C3CC2c2ccccc2)cc1` (stereo not given in full), for which the max response, negative = inhibition was 1.78%.

With `Cc1cc(NC(=O)CSC2=NS(=O)(=O)c3cc(Cl)ccc3N2)no1`, the max response, negative = inhibition is -2.92%.

For the compound `Nc1cccc(-c2cncc(N3CCN(Cc4ccccn4)CC3)n2)c1`, the max response, negative = inhibition is -6.49%.

`C[C@@H]1CN([C@H](C)CO)C(=O)c2cc(-c3ccc(F)cc3)cnc2O[C@H]1CN(C)C(=O)c1ccc(F)cc1`: the max response, negative = inhibition is -26.3%.

In the case of `CCOc1ccc(N(CC)S(=O)(=O)c2cccc3nsnc23)cc1`, the max response, negative = inhibition was -8.88%.

Turning to `Cc1nnc(SCC(=O)N2CCOCC2)[nH]c1=O`, the max response, negative = inhibition is -7.51%.

For `Cc1cc(/C=C2/NC(=O)NC2=O)c(C)n1-c1cccnc1`, the max response, negative = inhibition is 2.71%.

As for `COc1ccc(Sc2ccc(NC(=O)c3cccc(Cl)c3)cc2C#N)cc1`, the max response, negative = inhibition is 2.16%.

`O=C(NNc1cc(Cl)ccc1Cl)c1cccnc1Cl`: the max response, negative = inhibition is 7.67%.

Turning to `Cc1cccc(N2CCN(C(=O)c3ccccc3NC(=O)C3CCCCC3C(=O)O)CC2)c1` (stereo not given), the max response, negative = inhibition was -5.42%.

`OC(c1ccccc1)c1nc(/C=C/c2ccc(C(F)(F)F)cc2)cs1` (stereo not given): the max response, negative = inhibition was -1.28%.

With `CCOC(=O)NNC(=O)c1ccc(Cl)cc1`, the max response, negative = inhibition was -5.54%.

As for `COc1ccccc1-n1c(=S)[nH]c2c(sc(=S)n2-c2ccc(C)cc2C)c1=O`, the Potency is 6.7 µM (active).

On to `Cc1cccc(S(=O)(=O)N(C)C[C@H]2OCc3cnnn3CCCC(=O)N([C@@H](C)CO)C[C@H]2C)c1`, for which the max response, negative = inhibition is -16.9%.

On to `O=C(COC(=O)c1ccccc1)Nc1cccc(S(=O)(=O)N2CCOCC2)c1`, for which the max response, negative = inhibition was 10.6%.

(Values after PubChem BioAssay AID720504 (National Center for Advancing Translational Sciences (NCATS), 2013).)
